Shown are actives, neighbours in structure and some others; about 3.9% of the full set was active somewhere.
HSP90 refold inh: inhibitors of HSP90 luciferase refolding in rabbit reticulocyte lysate | luciferase refolding luminescence, 3 h | inhibition, % at 5.6 µM | hit rate 0.91% among 290,000 | AID 1789;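 active = inhibition above the screen-wide mean plus 3 SD, computed separately per campaign, cut at about 16% in these data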;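 note: 0% = DMSO wells and 100% = 60 µM geldanamycin wells; inhibitors lower the luminescence because luciferase stays unfolded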
TWEAK-Fn14 inh: inhibitors of TWEAK-Fn14 interaction signaling; TWEAK-stimulated Fn14 reporter cells, luciferase luminescence, 8 h; inhibition, % at 10 µM; hit rate 2% among 360,000; AID 1159606; in the data active = inhibition above about 50%
aSyn UTR inh: 5' untranslated region of α-synuclein, MLPCN primary screen. alpha-synuclein 5'UTR reporter, inhibitor activity. inhibition, % (tested at 7.5 µM). hit rate 0.82% among 300,000. AID 1813; in the data active = inhibition above about 60%;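 note: H4 neuroglioblastoma cells stably carrying SNCA 5'UTR luciferase fusion; 0% = DMSO wells and 100% = positive control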
C8 TRAIL sens: caspase-8 TRAIL sensitization | inhibition (viability loss, TRAIL sensitization), % at 10 µM | hit rate 1% among 360,000 | AID 624354 | NB7+C8 cells + TRAIL, ATPlite viability luminescence;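 active = compounds causing at least 50% loss of cell viability in the single-dose screen, relative to plate controls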
TROY signal inh: TROY signaling inhibition; Q293 LMP1-TROYcd NF-kB luciferase reporter, 4 h; inhibition, % at 10 µM; hit rate 0.98% among 360,000;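 active = compounds whose plate-normalised and pattern-corrected inhibition of the luciferase reporter signal at the single screening dose is 50% or more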
HIF-2a inh: HIF-2a inhibition. 786-0 RCC cells HIF-2a reporter, luciferase luminescence, overnight. inhibition, % at 18.8 µM. hit rate 0.72% among 360,000;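 active = inhibition of the luminescence signal of 40% or more relative to plate controls, in a single-dose primary screen at 18.75 µM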
The depositor's hits bear a star.

COc1cccc(Nc2nnc(SCC(=O)N3CCOCC3)s2)c1 was read as HSP90 refold inh -4, TWEAK-Fn14 inh -11, aSyn UTR inh -54, C8 TRAIL sens 9, TROY signal inh -21 and HIF-2a inh -101.
COc1ccc(/C=N/NC(=O)c2cccnc2)cc1COc1ccc([N+](=O)[O-])c(C)c1 was read as HSP90 refold inh 5, TWEAK-Fn14 inh 23, aSyn UTR inh 98*, C8 TRAIL sens 24, TROY signal inh 55* and HIF-2a inh -25.
C/C(Cn1nnc([N+](=O)[O-])n1)=N\NC(=O)c1ccc(O)cc1 was read as HSP90 refold inh 2, TWEAK-Fn14 inh 2, aSyn UTR inh -11, C8 TRAIL sens 57*, TROY signal inh -11 and HIF-2a inh 2.
Screening O=C(Nc1nc2c(s1)CCCC2)c1cccnc1 returned HSP90 refold inh 3, TWEAK-Fn14 inh 19, aSyn UTR inh -164, C8 TRAIL sens 9, TROY signal inh -29 and HIF-2a inh -280.
CN1CCN(CCCNC(=O)c2ccc(/C=C3/Sc4ccccc4N(Cc4cccc(Cl)c4)C3=O)cc2)CC1 was read as HSP90 refold inh -3, TWEAK-Fn14 inh -31, aSyn UTR inh -42, C8 TRAIL sens -14, TROY signal inh 52* and HIF-2a inh 14.
For O=[N+]([O-])c1ccc2ncnc(N3CCN(Cc4ccc5c(c4)OCO5)CC3)c2c1 the results were HSP90 refold inh 3, TWEAK-Fn14 inh 78*, aSyn UTR inh -26, C8 TRAIL sens 31, TROY signal inh 46 and HIF-2a inh 11.
`CC(C)N=c1scc(-c2cccs2)n1/N=C/c1ccc(O)c(O)c1O` gave HSP90 refold inh 4, TWEAK-Fn14 inh 54*, C8 TRAIL sens 17, TROY signal inh 14 and HIF-2a inh -72.
Cc1cc(N2CCC(C)CC2)n2nc(C)c(-c3ccccc3)c2n1 was read as HSP90 refold inh 0, TWEAK-Fn14 inh -10, aSyn UTR inh -10, C8 TRAIL sens 17, TROY signal inh -12 and HIF-2a inh -92.
For Cn1c(=O)c2c(ncn2CC(=O)OCCCC(=O)c2ccc(Br)cc2)n(C)c1=O the results were TWEAK-Fn14 inh 19, C8 TRAIL sens 21, TROY signal inh 22 and HIF-2a inh -1.
For CC(C)(C)C(=O)OCc1nc(-c2ccc(C(F)(F)F)cc2)cs1 the results were HSP90 refold inh 3, TWEAK-Fn14 inh -24, aSyn UTR inh -39, C8 TRAIL sens 9, TROY signal inh 73* and HIF-2a inh -61.
Screening Cc1ccc(S(=O)(=O)NC(=O)C2(C)CCN2C(=O)c2cccc(F)c2)cc1 (configuration not stated) returned TWEAK-Fn14 inh -3, C8 TRAIL sens 0, TROY signal inh 1 and HIF-2a inh 16.
OC(c1cccnc1)c1nc(-c2ccc3c(c2)OCO3)cs1 (configuration not stated) was read as TWEAK-Fn14 inh 5, C8 TRAIL sens -4, TROY signal inh -38 and HIF-2a inh -112.
`O=C(Nc1ccc2c(c1)OCCO2)C(c1cc2ccccc2o1)N1CCN(c2ccc(C(F)(F)F)cn2)CC1` (configuration not stated) gave TWEAK-Fn14 inh 88*, C8 TRAIL sens 6, TROY signal inh 86* and HIF-2a inh -22.
For CC1=CN2C(=N)/C(=C/c3cn(CCCOc4ccccc4C)c4ccccc34)C(=O)N=C2S1 the results were HSP90 refold inh 7, TWEAK-Fn14 inh 0, aSyn UTR inh -31, C8 TRAIL sens 29, TROY signal inh -1 and HIF-2a inh -153.
Screening Cc1ccc(NC(=O)c2ccc3nsnc3c2)c(Cl)c1 returned HSP90 refold inh 10, TWEAK-Fn14 inh 45, aSyn UTR inh 18, C8 TRAIL sens 58*, TROY signal inh 12 and HIF-2a inh -264.
Screening CC(C)[C@H](NC(=O)OC(C)(C)C)c1cc(C(=O)NC2CC2)c(N)s1 returned C8 TRAIL sens -13 and HIF-2a inh 10.
Screening COc1ccc(NC(=O)c2cc(C3CCCCN3C(=O)c3ccc(NC(C)=O)cc3)on2)c(C)c1 (configuration not stated) returned TWEAK-Fn14 inh -7, C8 TRAIL sens -6, TROY signal inh -8 and HIF-2a inh 6.
`CCc1nnc(NC(=O)c2ccc(Cl)c(S(=O)(=O)N3CCc4ccccc43)c2)s1` gave HSP90 refold inh 1, TWEAK-Fn14 inh -9, aSyn UTR inh 20, C8 TRAIL sens 18, TROY signal inh 61* and HIF-2a inh 10.
Screening CCOC(=O)C1CCN(C(=O)COC(=O)c2c(C)c(CC)nc3ccccc23)CC1 returned TWEAK-Fn14 inh 10, C8 TRAIL sens 11, TROY signal inh -1 and HIF-2a inh 17.

Source: PubChem BioAssay
